From PubChem BioAssay come the findings set out here.

Unmarked numbers belong to inactive results. Active and inactive are the calls of the source.

This assay is described as follows: forskolin-driven CRE-LacZ activity in PC12 – cell-based, CRE-LacZ reporter, forskolin-stimulated, primary screen (AID 1146).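 Further: PC12 cells with 6xCRE LacZ reporter stimulated by forskolin 10 µM; beta-galactosidase reporter signal reflecting CREB driven transcription.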 To be noted: luminescence, 4.5 h, higher = more signal, called active from +8 up or from −8 down.
In the case of `COC(=O)CC=C[C@@H](C)[C@@H](C=NOC(C)CN1CCCCc2nc(C)c(C)cc21)OC` (some centres not stated), the z-score is 0.802. To `CCOC(=O)[C@H](CC(C)C)NC(=O)CCC1CC(OC(=O)NCc2ccc3c(c2)OCO3)CC2(CCCC(COC(=O)NCCc3ccc(Cl)cc3)O2)O1` (some centres not stated) belongs 0.501; to `CC(CCN1CCc2nc(-c3ccccc3)c(-c3ccccc3)cc2C1)=NO[C@H](C)c1cn([C@H](CO)Cc2ccccc2)nn1`, 1.11. To `CC(CCC(=O)OC[C@H]1O[C@H](C#Cc2ccccc2)C=C[C@@H]1Oc1ccc(C)cc1)=NO[C@H](C)c1cn([C@@H]2COC[C@H]2O)nn1` belongs -0.0087; to `CC(CCN1CCc2nc(-c3ccccc3)c(-c3ccccc3)cc2C1)=NOC(C)CN1CCCc2nc(C)c(C)cc21` (configuration not stated), -0.0977; to `CCC1=NOC(CCC2CC(OC(=O)NCc3cccc4c3OCO4)CC3(CCCC(COC(=O)NCCc4ccc(Cl)cc4)O3)O2)C1` (configuration not stated), -0.51. On to `CCOC(=O)CCN1C(=O)[C@H]2[C@@H]3C(=CC[C@H]2C1=O)C(=O)[C@H]1O[C@H]1[C@H]3O`, for which the z-score is 28.7 (active). To `CON=C(C)CCC(=O)OC[C@H]1O[C@H](C#Cc2ccccc2)C=C[C@@H]1Oc1ccc(C)cc1` belongs 1.24; to `Cc1cc2c(nc1C)CCCCN2CC(O)CN1CCCc2nc(-c3ccc(Br)cc3)ccc21` (configuration not stated), 0.597.

As for `COC(=O)[C@H](C)NC(=O)CCC1CC(OC(=O)NCc2cccc3ccccc23)CC2(CCCC(COC(=O)NCCc3ccccc3OC)O2)O1` (some centres not stated), the z-score is 0.684. To `CC#CCOCCC=C1c2ccccc2[C@@H](OC)[C@@H]1C` belongs -0.146; to `CCO[C@H](c1cc(OC)cc([N+](=O)[O-])c1OC)[C@H](C)[C@@H](OC)[C@H](C)C=CCC(=O)OC`, -0.183. For the molecule `O=C1[C@H]2[C@H]3[C@H](O)[C@H](O)CC(=NOC[C@@H](O)COCc4ccco4)[C@@H]3CC[C@H]2C(=O)N1c1cccc(Oc2ccccc2)c1`, the z-score was -0.009. Turning to `COC(=O)[C@@H]1CC[C@H](C)[C@@H](c2ccc(Br)cc2)N1C[C@@H](O)CN=[N+]=[N-]`, the z-score is -0.571. The value for `CCOC(=O)[C@H](Cc1ccccc1)NC(=O)CCC1CC(OC(=O)NCc2cccc3ccccc23)CC2(CCCC(COC(=O)NCC3CCCCC3)O2)O1` (some centres not stated) was 0.895. To `C#CCCCON=C1[C@H]2CCn3c(=O)n([C@@H](CC)c4ccccc4)c(=O)n3[C@H]2[C@H](O)[C@@H]2O[C@H]12` belongs 0.253; to `C[C@@H]1C=CCC(=O)OC[C@H](C)C(=O)N[C@@H](Cc2ccccc2)C(=O)OC1`, -0.846; to `Cc1ccc2[nH]c3nc(CCCn4ccnc4-c4ccccc4)nnc3c2c1`, -0.815.

`CC(CCN1CCc2nc(-c3ccccc3)c(-c3ccccc3)cc2C1)=NO[C@@H](C)c1cc(-c2c(C)cc(C)cc2C)no1`: the z-score is -0.426. As for `O=C1[C@H]2CCn3c(=O)n(Cc4cc5c(cc4Cl)OCO5)c(=O)n3[C@H]2[C@H](O)[C@@H]2O[C@H]12`, the z-score is -0.0963. Take `CCCNC(=O)OC[C@H]1O[C@H](CCON=C[C@@H](NS(=O)(=O)c2ccc(C)cc2)[C@H](C)C=CCC(=O)OC)C=C[C@@H]1Oc1ccc(OC)cc1`: the z-score was 0.26. Regarding `CCN1C(=O)[C@H]2[C@H]3[C@H](O)[C@H](O)CC(=NOCC[C@@H]4C=C[C@H](OC(C)=O)[C@@H](COC(C)=O)O4)[C@@H]3CC[C@H]2C1=O`, the z-score was 0.313. The value for `COc1ccc(O[C@H]2C=C[C@@H](c3ccccc3)O[C@@H]2COC(=O)CCC(C)=NOC[C@@H](O)COCc2ccco2)cc1` was -0.215; that for `CC(C)[C@@H](OCc1ccccc1)[C@H](C)C=NOC[C@@H](O)[C@H]1O[C@@H]2OC(C)(C)O[C@@H]2[C@H]1O` was 0.307. Turning to `O=C1C2=CC[C@H]3C(=O)N(Cc4ccccc4)C(=O)[C@H]3[C@H]2[C@H](O)[C@@H]2O[C@H]12`, the z-score is 25 (active). In the case of `COC(=O)[C@H](C)NC(=O)CCC1CC(OC(=O)NCc2ccc3c(c2)OCO3)CC2(CCCC(COC(=O)NCc3ccccc3)O2)O1` (some centres not stated), the z-score is -0.169. To `CC(C)CON=C1C[C@@H](O)[C@@H](O)[C@@H]2[C@@H]3C(=O)N(Cc4ccccc4)C(=O)[C@@H]3CC[C@H]12` belongs 0.627.
